ChEMBL document CHEMBL4513216, “Probing the Open Global Health Chemical Diversity Library for Multistage-Active Starting Points for Next-Generation Antimalarials” (ACS Infect Dis, 2020)
Hit rate of the full screen: of about 69,000 compounds, about 8,600 (12%) showed an effect of 50% or more. The sample holds strong results, similar compounds and a random draw of the others, so the mix is not that of the screen.

tested on: Plasmodium berghei; experiment: Screen against P. berghei liver stage (PbLuc), transformed with Luciferase, at 10uM; type: functional, HepG2; conditions: tested at 10 uM

| SMILES | INHIBITION |
| --- | --- |
| CC(c1ccc(Cl)cc1)N1CCN(CCNS(C)(=O)=O)CC1 (configuration not stated) | 53.5% |
| COc1cc(CN(C)C(C)c2ccccn2)cc2c1OCO2 (configuration not stated) | 58.6% |
| COC(=O)N1CCc2ccccc2C1C(=O)NCc1nc(C)no1 (configuration not stated) | 43.4% |
| Cc1nc[nH]c1CN1CCC(C2CCN(CCc3ccccc3)C2)CC1 (configuration not stated) | 44.3% |
| CCC(=O)N1CCN(C(=O)c2cn3ccsc3n2)[C@H]2CS(=O)(=O)C[C@H]21 | 14.9% |
| Cc1cc(-n2cncn2)n2ncnc2n1 | 47.1% |
| CCc1nnc(CN2CCN(CC(O)c3ccccc3)CC2)o1 (configuration not stated) | -12.2% |
| CCSCc1nc(O)c2nnn(C3CCN(Cc4ccoc4)CC3)c2n1 | 18.39% |
| Cc1nc(CN2CCO[C@H]3[C@@H](OCc4cccnc4)CC[C@@H]32)cs1 | 14.6% |
| O=C(c1[nH]nc(C2CC2)c1Cl)N1CCN(C2CC2)CC1 | 8.13% |
| COC(=O)Cn1c(=O)cc(C(F)F)c2c(C)nn(CC(F)F)c21 | -12.975% |
| CC(C)[C@@H](CO)Nc1cc(-c2cn[nH]c2)ncn1 | 56% |
| CCCS(=O)(=O)NCc1cccnc1Oc1ccc(C)c(F)c1F | 50.3% |
| CN(CC(O)C1CC1)C(=O)Nc1cc(F)cc(Br)c1 (configuration not stated) | -54.5% |
| O=C(c1ccnnc1)N1CC[C@@H](O)[C@@H]1Cc1ccccc1 | -3.58% |
| Cc1ccc(F)cc1NC(=O)c1[nH]ncc1Br | 11.7% |
| CN1CCOC(CN(C(=O)COc2ccccc2)c2nccs2)C1 (configuration not stated) | -2.53% |
| Cn1c(C(N)=O)cc2c1CN(C(=O)C1CCCN(C3CCCC3)C1)CC2 (configuration not stated) | 15.5% |
| CN(C(=O)NCC1(CN2CCOCC2)CCCCC1)C1CC1 | 0.0944% |
| O=C(CC1CC2(CCN(CC3CC3)CC2)Oc2ccccc21)NC1CC1 (configuration not stated) | 7.5% |
| CS(=O)(=O)N1CCN(C(=O)c2cncs2)CC(C(N)=O)C1 (configuration not stated) | -0.8525% |
| Cc1ncsc1CCN(C)C(=O)CN1CCOC1=O | 61.8% |

| SMILES | INHIBITION |
| --- | --- |
| CN[C@@H](CO)C(=O)NCc1cc2n(n1)CCCN(C1CCCCC1)C2 | 12.5% |
| Cc1nc(CN2C(=O)COC3(CCN(C(N)=O)CC3)C2C)cs1 (configuration not stated) | -10.3% |
| O=C1CC[C@H]2[C@H](CCN2C(=O)N2CCCC2)N1Cc1ccncc1 | 41.2% |
| O=C(NC1CC1)[C@@H]1CN(Cc2ccc3c(c2)OCO3)C[C@H]2OCC[C@H]21 | 13.7% |
| CCc1nc(C2CCCN2CCn2cncn2)no1 (configuration not stated) | 16.7% |
| Cc1ccc(CCC(=O)N2CCCC(c3cc(C(N)=O)[nH]n3)C2)cc1 (configuration not stated) | 48.1% |
| CCCc1nn(Cc2csc(C(C)C)n2)c(=O)o1 | 29.4% |
| c1ccc(Cn2cc(CNc3ncnc4c3CCNCC4)cn2)cc1 | 23.6% |
| Cc1ccc(OCc2occc2C(=O)O)cc1 | 64.1% |
| CC(C)(C)c1nc(NS(=O)(=O)c2ccc(F)cc2)no1 | 51.6% |
| Cn1c(CN2CCC(N3CCNC3=O)CC2)cc(=O)n(C)c1=O | 29% |
| COc1cc(Oc2ccc(C(F)(F)F)cn2)ccc1CN1CCCC1 | 91.5% |
| O=C(c1ncccn1)N1C[C@H]2CCC[C@@]2(COCc2cccnc2)C1 | 45.5% |
| Cc1ccc(OCC(=O)NS(=O)(=O)Cc2ccccc2)cc1 | 69.8% |
| CC(C)c1nnc(NC(=O)Cc2ccc(F)cc2)[nH]1 | 51.1% |
| Cc1nc[nH]c1CN1CCC2(CC1)CC(Nc1ncccn1)CO2 (configuration not stated) | 27.6% |
| COc1ccc(CN(C)[C@@H]2CN(C(=O)c3cccnc3)C[C@H]2O)cc1 | 52% |
| O=C(NCCCn1ccnc1)N1CCCC1c1ccncc1 (configuration not stated) | 37% |
| COCCN(Cc1cccc(O)c1)CC1CC1 | 45.2% |
| O=C(Nc1ccccc1)N1CCN(Cc2noc(C3CC3)n2)CC1 | 17.4% |
| c1cc(CN2CCC3(CC2)CC(N2CCCC2)CO3)co1 (configuration not stated) | -4.82% |
| COC(=O)Cn1c(=O)[nH]c2cn(-c3cccc(Cl)c3)c(=O)n21 | 33.7% |

| SMILES | INHIBITION |
| --- | --- |
| Cc1occc1C(=O)Nc1ccnc(OC2CCOC2)c1 (configuration not stated) | 7.84% |
| O=C(c1ccccn1)N1CCC2(CC1)CN(c1cncnc1)C(=O)CO2 | 40.4% |
| CC(C)c1nc(CN(C)C2CCN(CCc3ccncc3)C2)no1 (configuration not stated) | -16% |
| CC(=O)N(Cc1ncc(C)o1)C1CCN(Cc2ccc(F)c(F)c2)C1 (configuration not stated) | 68.9% |
| Cc1nc2c(c(NCc3ccccc3)n1)CCN(C(=O)C1CCC1)CC2 | 42.3% |
| Fc1cccc(F)c1Cn1c(C2CCCNC2)cc2cccnc21 (configuration not stated) | 30.74% |
| CCc1nc(C2NC3(CCCC3)C(=O)N2CC2CC2)cs1 (configuration not stated) | 61.6% |
| O=C(C1CC1)N1CCC2(COCc3cnc(N4CCOCC4)nc32)C1 (configuration not stated) | 60.1% |
| Cc1noc(C)c1CN1CCn2nc(CCC(=O)N3CCCC3)cc2C1 | 19.3% |
| Cc1cccc(CCC(=O)Nc2ccnn2C2CCS(=O)(=O)C2)c1 (configuration not stated) | 37.1% |
| Cc1ccccc1CSc1ncccc1C(=O)N(C)C | -13.2% |
| Cc1noc(NC(=O)c2ccc(Br)o2)n1 | 31.9% |
| Cc1cnn(CC2CN(c3ncnc4c3CCC4)CCO2)c1 (configuration not stated) | 63% |
| COc1cc(CNCc2ccco2)ccc1OCCO | 10.6% |
| COc1ccc(-c2noc(CN3CCc4cncnc4C3)n2)cc1 | 40.3% |
| CSc1ccc(NC(=O)Nc2ccc3c(c2)N(S(C)(=O)=O)CC3)cc1 | 49% |
| O=C(NC[C@H]1C[C@@H]2CN(C(=O)c3ccno3)C[C@@H]2O1)C1CCC1 | 70.4% |
| COCCN1CCC(Nc2c(F)cc(C#N)cc2F)CC1 | -3.58% |
| Cc1cc2n(n1)CC(CNC1CCN(c3ccccn3)CC1)CN2 (configuration not stated) | 31.4% |
| COC(=O)C(CNC(=O)Nc1cn[nH]c1)Cc1cccc(C)c1 (configuration not stated) | 11.9% |
| c1csc(CN2Cc3nccn3CC(Cn3cncn3)C2)c1 (configuration not stated) | -22.1% |
| Cc1cccc(OC2CN(C(=O)C3CC(=O)N(C(C)(C)C)C3)C2)c1 (configuration not stated) | 25.5% |

| SMILES | INHIBITION |
| --- | --- |
| CN(CCc1cccc2ccccc12)Cc1nc(N)nc(N(C)C)n1 | 90.3% |
| O=C(CC1CCN(c2cccnn2)CC1)Nc1cccnc1 | 21.1% |
| O=C(NCc1cccnc1N1CCCCC1)c1ccc2c(c1)OCO2 | -1.85% |
| O=C(Cc1ccsc1)N1CCC[C@@H]1Cn1c(=O)oc2ccccc21 | 8.2% |
| Cn1ncc(Cl)c1C(=O)N1CCC(c2nnsc2S(C)(=O)=O)CC1 | -9.2465% |
| CC(C)(C)C(=O)N1CCCc2c(cnn2-c2ccccc2)C1 | -43.9% |
| CCc1noc(CS(=O)(=O)C(C)c2nc(C3CC3)no2)n1 (configuration not stated) | 51.5% |
| COc1ccc(C[C@H]2CN(C(=O)CS(C)(=O)=O)CC[C@H]2OC)cc1 | 33.4% |
| Nc1nnnn1NCc1cccc2ccccc12 | 23.4% |
| c1ccc(C2CCCN(c3ncnc4c3CCNC4)CC2)cc1 (configuration not stated) | 83.9% |
| CCC(NC1Cc2ccccc2C1)c1ccc(S(C)(=O)=O)cc1 (configuration not stated) | 29.4% |
| Cc1ccc2c(c1)SCC(=O)N2CC(=O)N1CCCC1c1cc(C)no1 (configuration not stated) | -40.6% |
| CCn1ccnc1CN1CCC(N(Cc2ncc(C)o2)C(C)=O)C1 (configuration not stated) | 48.2% |
| CCOc1cccc(NC(=O)c2cnc(C)cn2)n1 | -24.5% |
| Cc1ccccc1-n1ncc2c(=O)n(CCN3CCCC3)cnc21 | -16.3% |
| O=C(CC1CCN(CCc2ccccc2)CC1)NC1CCOCC1 | 25.8% |
| OC1CN(Cc2cccc(N3CCOCC3)c2)Cc2ccccc21 (configuration not stated) | 28.7% |
| c1ccc(CN2CCC(CNc3ncnc4c3CCNCC4)CC2)cc1 | 28.7% |
| N#Cc1ccc(N2CCC3(CCCN(c4ccccn4)C3)C2)nc1 (configuration not stated) | 12.1% |
| c1nc(CCC2CCCCN2)cc(N2CCCC2)n1 (configuration not stated) | 32.8% |
| Cc1ncsc1C(=O)N1CC(C)Sc2ccccc21 (configuration not stated) | 44% |
| COCCS(=O)(=O)Cc1nnnn1-c1ccccc1 | 26.9% |

| SMILES | INHIBITION |
| --- | --- |
| CC(=O)N1CCc2c(nc(N(C)C)nc2N(C)CC2CCCO2)C1 (configuration not stated) | 41.4% |
| CCOC(=O)c1sc(NC(=O)CCCC(=O)O)c(C#N)c1C | 28.2% |
| CC[C@H](C)[C@H](N)C(=O)Nc1nc(-c2cnc(N(C)CCO)nc2)cs1 | -37.5% |
| N#Cc1cccnc1N1CCCC(CO)(Cc2ccccc2F)C1 (configuration not stated) | -17.2% |
| CCc1nc(CN2CCCC(NCc3nc4ccccc4o3)C2)no1 (configuration not stated) | -21.7% |
| NC(=O)c1ccc(N2CCCCC2)c(NC(=O)c2cncc(Br)c2)c1 | 46.8% |
| CCOc1ccccc1N1CCN(c2nnc(C)o2)CC1 | 7.4% |
| CCCn1nccc1-c1nccnc1CC1CCN(C(C)=O)CC1 | 19.3% |
| CCc1oc(C(=O)N2CC[C@@H]3CC[C@H](C2)N3)cc1CN(CC)CC | 29.4% |
| CN(Cc1cscn1)Cc1cc2c(cc1Br)OCO2 | 31.9% |
| CC(C)N(C)Cc1cnc2n1CCN(C(=O)Cc1ccccn1)C2 | 24.3% |
| Cc1ccccc1CN1C[C@@H]2COC[C@]2(CNC(=O)C2CCC2)C1 | 43% |
| CC(C)Nc1nc(O)cc(C2CC(=O)N(Cc3ccccn3)C2)n1 (configuration not stated) | -23.8% |
| Cc1nc(-c2cccnc2)ncc1C(=O)N1CCC(c2ncc[nH]2)CC1 | 21.6% |
| NC(=O)[C@@H]1CCCN1C(=O)c1cn(C/C=C/c2ccccc2)nn1 | 57.1% |
| O=C(c1ccccc1F)N1CCOC(c2nc(-c3ncccn3)no2)C1 (configuration not stated) | 18.9% |
| CCOc1cc([C@H]2N[C@@H](c3nc(C)cs3)Cc3ccsc32)ccc1OC | 75% |
| O=C(Nc1cccnc1)C1CCN(c2cc(-n3ccnc3)ncn2)CC1 | 31.3% |
| Cc1nc2c(c(=O)[nH]1)CN(Cc1ccc3c(c1)CCCN3C)CC2 | 30.5% |
